Among the test systems are DU-145 prostate; K-562 leukemia; MALME-3M melanoma; MDA-MB-231 breast; RXF 393 renal; SF-268 CNS; SF-295 CNS; SF-539 CNS; UACC-257 melanoma; M14 melanoma.
Assay in all cases: NCI-60 one-dose screen, 48 h (100 = growth as untreated, 0 = no growth, -100 = all killed)
Common to all, as to settings: 10 µM unless noted

This is an account of results in PubChem BioAssay (NCI).

About 83,000 compounds went through this panel and 20% of them were active in at least one assay; those are over-represented in the sample as a whole.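 Each cell line was grown in a 96-well plate and treated with one concentration of compound for 48 hours. Values below 10 were considered active.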 Unmarked numbers belong to inactive results. Active and inactive are the calls of the source.

For `COc1ccc(-n2c(C)nc3c(c(C)nn3-c3ccccc3)c2=O)cc1`, the growth was 0.999% (active) with DU-145 prostate; 8.9% (active) in the assay with K-562 leukemia; 63.7% with MALME-3M melanoma; 31.9% with MDA-MB-231 breast; 19.7% in the assay with RXF 393 renal; 30.3% in the assay on SF-268 CNS. Also, the growth was 3.34% (active) in the assay with SF-295 CNS, -1.28% (active) in the assay with SF-539 CNS, 60% in the assay with UACC-257 melanoma and 10.4% with M14 melanoma.

On to `O=C1OC2C(I)C3CC2C1C3c1ccccc1` (stereo not given), for which the growth is 107% in the assay on DU-145 prostate; 104% with K-562 leukemia; 136% with MALME-3M melanoma; 96.8% in the assay on MDA-MB-231 breast; 113% in the assay with RXF 393 renal; 106% with SF-268 CNS. For the same compound, the growth in the assay with SF-295 CNS is 172%; in the assay with SF-539 CNS, 94.1%; with UACC-257 melanoma, 121%; in the assay with M14 melanoma, 101%.

For the compound `O=C(Nc1ccc(CN2CCOCC2)cc1)c1[nH]ncc1Nc1ncnc2sccc12`, the growth in the assay on DU-145 prostate is 5.47% (active); in the assay with K-562 leukemia, 4.04% (active); in the assay with MALME-3M melanoma, 8.16% (active); with MDA-MB-231 breast, 15.8%; in the assay on RXF 393 renal, -43% (active); in the assay with SF-268 CNS, 1.23% (active). Moreover, the growth in the assay with SF-295 CNS was 17.8%; in the assay with SF-539 CNS, -34.1% (active); in the assay on UACC-257 melanoma, 19.9%; in the assay on M14 melanoma, 14.4%.

As to `CSc1ncnc2c1ncn2C1CCCO1` (stereo not given), the growth with DU-145 prostate is 127%; in the assay with K-562 leukemia it was 91.2%; in the assay with MALME-3M melanoma it was 93.6%; in the assay on MDA-MB-231 breast, 110%; in the assay with RXF 393 renal it was 131%; with SF-268 CNS, 115%. Moreover, the growth is 104% with SF-295 CNS, 103% with SF-539 CNS, 124% in the assay on UACC-257 melanoma and 109% with M14 melanoma.

`Nc1nc2ccc(-c3nc4ccc5[nH]ncc5c4c4c3CCC4)cc2s1`: the growth in the assay on DU-145 prostate is 16.5%; in the assay with K-562 leukemia, 19.4%; in the assay with MALME-3M melanoma, -2.7% (active); in the assay with MDA-MB-231 breast, 42.2%; in the assay on RXF 393 renal it was -21.9% (active); with SF-268 CNS, 37.7%. Besides, the growth in the assay with SF-295 CNS was 13.6%; with SF-539 CNS it was 3.96% (active); in the assay on UACC-257 melanoma, 36.9%; in the assay on M14 melanoma, 29.1%.

`COc1ccc(/C=N\NC(=O)CN2CCN(c3cc4c(cc3F)c(=O)c(C(=O)N/N=C/c3ccc(OC)cc3)cn4C3CC3)CC2)cc1`: the growth is 91.6% in the assay with DU-145 prostate; 71.7% with K-562 leukemia; 85.2% with MALME-3M melanoma; 85.7% with MDA-MB-231 breast; 83.3% in the assay on RXF 393 renal; 76.7% in the assay with SF-268 CNS. For the same compound, the growth in the assay on SF-295 CNS was 91.3%; in the assay with SF-539 CNS, 83%; in the assay with UACC-257 melanoma, 91.6%; in the assay with M14 melanoma it was 92.1%.

For `C(=N\Nc1ccccn1)/c1ccccn1`, the growth in the assay on DU-145 prostate is 9.51% (active); in the assay on K-562 leukemia, 19.3%; with MALME-3M melanoma, -2.58% (active); in the assay with MDA-MB-231 breast, 47.6%; in the assay with RXF 393 renal, 17%; with SF-268 CNS, -0.109% (active). The growth is 21.7% in the assay with SF-295 CNS, 7.48% (active) in the assay with SF-539 CNS, -18.9% (active) with UACC-257 melanoma and -35.8% (active) with M14 melanoma.

In the case of `CC(C)C1=C[C@@]23CC[C@@H]4[C@](C)(CCC[C@@]4(C)C(=O)OCC#CCN4CCCC4)[C@H]2C[C@@H]1[C@H]1C(=O)OC(=O)[C@H]13`, the growth with DU-145 prostate was 89.2%; with K-562 leukemia it was 68.5%; in the assay with MALME-3M melanoma it was 89.6%; in the assay on MDA-MB-231 breast, 98.3%; in the assay with RXF 393 renal, 110%; in the assay on SF-268 CNS, 93.1%. Also, the growth with SF-295 CNS was 97.3%; in the assay on SF-539 CNS it was 92.1%; in the assay with UACC-257 melanoma, 96.5%; in the assay with M14 melanoma, 96.6%.

As for `OCC1C2C=CC(C2)C1CO` (stereo not given), the growth in the assay with DU-145 prostate is 106%; with K-562 leukemia, 112%; with MALME-3M melanoma, 105%; with MDA-MB-231 breast, 103%; in the assay on RXF 393 renal it was 113%; in the assay on SF-268 CNS, 106%. Moreover, the growth in the assay on SF-295 CNS is 104%; in the assay with SF-539 CNS, 126%; with UACC-257 melanoma it was 101%; in the assay on M14 melanoma it was 99.9%.

With `COc1cccc(-c2nc3sccn3c2-c2ccnc(NCCCNS(=O)(=O)c3ccccc3)c2)c1`, the growth in the assay on DU-145 prostate is 42.2%; with K-562 leukemia it was 13.9%; in the assay with MALME-3M melanoma, 50.8%; in the assay with MDA-MB-231 breast it was 58.8%; in the assay on RXF 393 renal, 63.7%; in the assay with SF-268 CNS, 49.9%. The growth in the assay with SF-295 CNS is 28.6%; in the assay on SF-539 CNS, 73.1%; in the assay with UACC-257 melanoma, 50.9%; with M14 melanoma, 38%.

`C[C@H](CCC(=O)O)[C@H]1CC[C@H]2[C@@H]3CC[C@@H]4/C(=C\c5ccco5)C(=O)/C(=C\c5ccco5)C[C@]4(C)[C@H]3CC[C@]12C`: the growth was 66.5% in the assay on DU-145 prostate; 30% with K-562 leukemia; 58.1% with MALME-3M melanoma; 107% in the assay with MDA-MB-231 breast; 45.1% with RXF 393 renal; 80.6% in the assay on SF-268 CNS. Also, the growth was 70.6% with SF-295 CNS, 76.3% in the assay on SF-539 CNS, 51.6% in the assay on UACC-257 melanoma and 52.5% in the assay with M14 melanoma.

`COc1ccc(S(=O)(=O)NCCCNc2cc(-c3c(-c4cccc(OC)c4)nc4sccn34)ccn2)cc1`: the growth in the assay with DU-145 prostate was 46.4%; in the assay with K-562 leukemia it was 25.6%; in the assay with MALME-3M melanoma, 66.1%; with MDA-MB-231 breast, 46.8%; with RXF 393 renal it was 56%; in the assay on SF-268 CNS it was 44.9%. In addition, the growth in the assay with SF-295 CNS is 40.5%; with SF-539 CNS, 61.9%; in the assay with UACC-257 melanoma it was 53.3%; in the assay on M14 melanoma, 45%.
